Bioassay records deposited in PubChem by several laboratories.
Only some compounds are listed: those with a hit (about 32% of all), similar ones and a draw of the others.
CYP2C9 inh – blocks human cytochrome P450 2C9; AID 777; P11712; inhibition, % at 5 µM; CYP2C9 Supersomes, luciferin-H conversion, luminescence; 20% of 96,000 active;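 active = blocking of liver enzyme CYP2C9 beyond about 50% at 5 µM, limit read from the data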
CYP2C9 act – increases human cytochrome P450 2C9 activity; P11712; recombinant CYP2C9, luciferin-H conversion, luminescence; hits give high values; factor 1 = untreated enzyme, 0 = blocked; activation factor at 5 µM; 1.4% of 96,000 active;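 active = activation factor of 2 or more for CYP2C9 at a 5 µM dose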;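 also: 0 = sulfaphenazole-blocked wells and 1 = vehicle-only wells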
CYP2C19 inh – blocks human cytochrome P450 2C19 | inhibition, % at 5 µM | P33261 | 21% of 96,000 active | CYP2C19 Supersomes, luciferin-H EGE luminescence, 30 min;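 active = CYP2C19 inhibition above a set limit at 5 µM in the primary screen, cut at about 50% in these data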;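 also: plate controls were negative control wells for no effect and 2.5 mM tranylcypromine positive control for full effect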
Target sequence (P33261 whole entry, looked up): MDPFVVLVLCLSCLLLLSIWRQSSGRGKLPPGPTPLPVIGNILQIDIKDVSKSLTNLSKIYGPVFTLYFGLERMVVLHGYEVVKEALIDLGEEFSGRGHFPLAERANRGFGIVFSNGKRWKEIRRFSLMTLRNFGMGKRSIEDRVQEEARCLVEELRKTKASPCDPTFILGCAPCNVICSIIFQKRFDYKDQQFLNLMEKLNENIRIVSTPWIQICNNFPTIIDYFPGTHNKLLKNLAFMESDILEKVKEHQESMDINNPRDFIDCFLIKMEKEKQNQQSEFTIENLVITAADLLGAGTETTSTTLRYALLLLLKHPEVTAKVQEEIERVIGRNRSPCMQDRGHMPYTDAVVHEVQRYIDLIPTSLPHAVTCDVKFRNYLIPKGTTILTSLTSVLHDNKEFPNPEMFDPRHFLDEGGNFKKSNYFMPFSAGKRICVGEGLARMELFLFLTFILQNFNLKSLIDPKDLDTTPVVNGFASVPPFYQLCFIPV
PostGolgi ctrl – growth of the yeast control strain, post-Golgi counter-screen; AID 738; efflux-deficient yeast background strain, growth absorbance A615, 16 h; 5% of 98,000 active; inhibition, % at 10 µM
PostGolgi yeast – growth inhibition of a yeast mutant, post-Golgi transport screen; post-Golgi transport phenotypic cell assay; inhibition, % at 10 µM; 0.9% of 98,000 active; AID 739;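 also: yeast cells grown in 1536-well plates; yeast grown about 18 h at 30C before absorbance read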
CYP2C19 act – cytochrome P450 2C19 (human) activation; AID 1025; 96,000 tested, under 10 active; recombinant CYP2C19, luciferin-H EGE luminescence; hits give high values; 0 = fully inhibited enzyme, 1 = untreated enzyme; P33261; activation factor at 5 µM;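 active = activation factor of at least 2 at 5 µM in the primary screen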;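 also: 0 = wells with 2.5 mM tranylcypromine and 1 = vehicle-only wells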
The depositor's hits bear a star; · = no result given. Rule as the data show it, unless noted: active = inhibition above about 30%; inactive = the rest.

SMILES	CYP2C9 inh	CYP2C9 act	CYP2C19 inh	PostGolgi ctrl	PostGolgi yeast	CYP2C19 act
CC1(C)CC(=O)C2=C(C1)OC(/N=C/N1CCOCC1)=C(C#N)C2c1ccccc1 (centres undefined)	65*	0.3	31	8	-5	0.7
Cc1ccc(C(=O)Nc2ccccc2C(=O)N2CC3(C)CC2CC(C)(C)C3)cc1 (centres undefined)	24	0.8	11	41*	2	0.9
CCC(C)SCc1nc2ccccc2[nH]1 (centres undefined)	36	0.6	93*	5	8	0.1
CC(=O)Nc1nc(CC(C)C)cc(-c2ccco2)c1C#N	1	1	-11	6	1	1.1
CCN1C2=C(C(=O)CCC2)C(c2ccc(O)cc2)C2=C1CCCC2=O	-4	1	-7	1	-5	1.1
Cc1nn(C)cc1CNC(=O)c1cccc(Cl)c1	46	0.5	17	8	-2	0.8
Cc1cc(C)nc(SCC(=O)Nc2ccc(S(=O)(=O)NC(C)(C)C)cc2)n1	58*	0.4	13	8	1	0.9
CCOC(=O)c1sc(N(Cc2ccccc2)C(=O)CSc2ncn[nH]2)nc1C	79*	0.2	5	-1	-2	1
FC(F)(F)c1cccc(CN2CCCCCC2)c1	2	1	32	6	3	0.7
CCOc1ccc(C)cc1S(=O)(=O)NC1CCCCC1	14	0.9	21	2	0	0.8
CCOC(=O)Cc1ccc(NC(=O)c2ccc(C(C)(C)C)cc2)cc1	1	1	40	14	-13	0.6
CCOC(=O)c1c(=O)n(O)c2ccc(OC)cc2[n+]1[O-]	-4	1	-1	-4	2	1
Cc1ccc(C)c(N2CCN(C(=O)CNS(=O)(=O)c3cccs3)CC2)c1	50*	0.5	54*	16	-7	0.5
O=C(CCC(=O)c1ccc(Oc2ccccc2)cc1)Nc1ccc(Cl)cc1Cl	36	0.6	22	1	1	0.8
COc1ccc(N2CCN(C(=O)CSc3nnc4n3C(C)(C)Cc3ccccc3-4)CC2)cc1	5	1	58*	3	6	0.4
COC(=O)c1cc2sccc2n1Cc1nc(-c2ccc(OC)cc2)oc1C	48	0.5	31	12	-3	0.7
COc1cc(C2SCC(=O)N2CCCN(C)C)cc(OC)c1OC (centres undefined)	5	0.9	-17	-1	5	1.2
C=CCC(CC=C)(NC(=O)c1ccccc1C)c1ccccc1	23	0.8	51*	8	16	0.5
Cc1ccnc(NC(=O)CCC(=O)N(CC(=O)NC2CCCCC2)CC2CCCO2)c1 (centres undefined)	31	0.7	9	-6	-11	0.9
CCN(CC)C(=O)Oc1ccc2c(=O)c(-c3ccccc3)coc2c1	-39	1.4	7	-2	-1	0.9
Cn1cnnc1SCC(=O)Nc1ccccc1Sc1ccccc1	1	1	39	·	·	0.6
COC(=O)c1ccc(C)c(NS(=O)(=O)c2ccc(OC)cc2)c1	70*	0.3	100*	12	-9	0
COc1ccc(NC(=O)OC(CN2CCCCC2)C(F)(F)F)cc1 (centres undefined)	64*	0.4	48	-2	16	0.5
Cc1[nH]n(C(C)(C)C)c(=O)c1Sc1ccccc1	22	0.8	18	-5	16	0.8
Cc1cc(NC2CCCCC2)nc(-c2ccccc2O)n1	57*	0.4	7	18	5	0.9
SMILES	CYP2C9 inh	CYP2C9 act	CYP2C19 inh	PostGolgi ctrl	PostGolgi yeast	CYP2C19 act
COc1cccc(OCCSc2nnc3sc4ccccc4n23)c1	-85	1.9	50*	14	4	0.5
O=S(=O)(Nc1nc2ccc(S(=O)(=O)N3CCCCC3)cc2s1)c1ccccc1	99*	0	10	-2	12	0.9
CC(C)C(=O)OCCN=C1NS(=O)(=O)c2ccccc21	6	0.9	13	4	-4	0.9
Clc1ccccc1CSc1snnc1-c1ccccc1	-57	1.6	-2	6	-2	1
CCCCOc1ccc(C(=O)NC)cc1	12	0.9	22	-4	-8	0.8
CCOC(=O)c1cnc(-n2cc(C)cn2)nc1Nc1ccccc1OCC	-19	1.2	-19	13	-5	1.2
O=C(NCCN1CCN(c2ccccc2)CC1)C1CCN(S(=O)(=O)c2cccc3nonc23)CC1	-14	1.1	52*	-14	-2	0.5
COC(=O)c1ccc(CC(=O)c2c(C)cc(O)cc2O)o1	60*	0.4	93*	3	5	0.1
CCN(CC)S(=O)(=O)c1ccc(C2CNC(=O)C2)cc1 (centres undefined)	10	0.9	-19	0	-2	1.2
COc1ccc(C)cc1NC(=O)C1CC(=O)N(Cc2ccco2)C1 (centres undefined)	17	0.8	36	5	7	0.6
O=c1oc(-c2cccs2)nc2scc(-c3cccs3)c12	-36	1.4	-5	20	-4	1
CCOC(=O)C1CN(S(=O)(=O)c2ccc(OC)cc2)c2cc(S(=O)(=O)CC)ccc2O1 (centres undefined)	58*	0.4	50*	25	-10	0.5
O=S(=O)(NCCSc1ccc(Cl)cc1)c1ccc2c(c1)OCCO2	63*	0.4	86*	31*	-3	0.1
Cc1ccccc1OCC1CN(CN2CCOCC2)C(=O)O1 (centres undefined)	-13	1.1	11	3	13	0.9
Cc1n[nH]c(C)c1C(=O)CC1(O)C(=O)N(Cc2ccccc2)c2ccc(Br)cc21 (centres undefined)	61*	0.4	99*	30*	1	0
CCOC(=O)c1cnc2c(C)c(-c3ccccc3)[nH]n2c1=O	22	0.8	-10	9	7	1.1
O=C(O/N=C\c1ccc(N2CCCCC2)c([N+](=O)[O-])c1)c1c(F)cccc1F	-37	1.4	43	-1	14	0.6
O=C(NCCN1CCN(Cc2ccccc2)CC1)C1c2ccccc2C(=O)N2CCc3ccccc3C12 (centres undefined)	-5	1	-1	2	9	1
Cc1ccc(S(=O)(=O)N2CCN(C(=O)N3CCOCC3)C2C(C)C)cc1 (centres undefined)	3	1	2	35*	4	1
CC(=O)c1ccc(N2C(=O)[C@@H]3C(CCC(N)=O)NC4(C(=O)Nc5c4ccc(Cl)c5C)[C@@H]3C2=O)cc1 (some centres undefined)	6	0.9	-4	25	7	1
O=C(COc1ccccc1)NC(NC(=S)Nc1ccccc1C(=O)O)C(Cl)(Cl)Cl (centres undefined)	82*	0.2	10	4	3	0.9
Cc1cccc(C2CC(c3ccccc3)Nc3nc(N)nn32)c1 (centres undefined)	9	0.9	10	6	-6	0.9
O=C(NCc1ccccc1)c1ccc(S(=O)(=O)C(F)F)cc1	9	0.9	68*	-2	9	0.3
O=c1ccn(CCOc2ccc(Cl)cc2)c(=O)[nH]1	42	0.6	59*	22	6	0.4
O=C(CN1CCN(Cc2ccccc2Cl)C1=O)NC1CCCCCC1	-80	1.8	60*	5	-12	0.4
CCn1c(SCC(=O)Nc2ccc(OCc3ccccc3)cc2)nnc1-c1ccco1	28	0.7	7	·	·	0.9
Cc1n[nH]c(C)c1C(=O)CC1(O)C(=O)N(CCc2ccccc2)c2ccc(Br)cc21 (centres undefined)	66*	0.3	56*	5	-1	0.4
CCOc1ccc(CCNC(=O)COC(=O)c2ccco2)cc1OCC	69*	0.3	52*	-1	0	0.5
O=C1CSC(c2cccs2)N1c1ccccc1 (centres undefined)	21	0.8	55*	-2	7	0.5
